# Screen size: about 1,300 compounds; about 150 (12%) were called active. Where a call stands in place of a potency, no number is given. About 30% were inconclusive and are not listed. Calls follow the shape of the dose curve; as a rule, active = well fitted cell-killing curve with a large enough effect; inconclusive = small, poorly fitted or top-dose-only effect, or effect the other way; inactive = flat fitted curve, though single readings scatter. The full list was thinned out, with actives kept by preference.
# Test: qHTS of small molecules that selectively kill Giardia lamblia: Hit Validation in HepG2 cytotox;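 also: compound exposure lasted overnight at 37 deg C; nearly all actives have a fitted effect of over 55% in size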
# Conditions: cell viability; Potency: HepG2 cytotoxicity; series mostly up to 38.3 µM
# Method in brief: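 Counterscreen cytotoxicity: ATPLite luminescence (15 min, room temperature) measured in HepG2 cells exposed overnight at 37 deg C to pin-transferred compound (23 nL) after overnight pre-incubation.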
# Potency is read from the fitted curve at half-maximal effect.
row,Structure (SMILES),Potency
1,COc1ccc(-c2cn3cc([N+](=O)[O-])ccc3n2)cc1OC,inactive
2,Cc1ccc(CN=c2c([N+](=O)[O-])nn(-c3cccc(Cl)c3)n2O)cc1,inactive
3,COCCn1c(C)cc(C(=O)COc2ccc(C)nc2[N+](=O)[O-])c1C,inactive
4,CCN(CC)CCOC(=O)c1ccc(N/C=C(/C#N)c2nc(-c3cc4ccccc4oc3=O)cs2)cc1,inactive
5,COc1ccc(-n2nc([N+](=O)[O-])c(=NCCc3ccc(C)cc3)n2O)cc1,inactive
6,O=[N+]([O-])C(/C=C(/Cl)[N+](=O)[O-])=C(N1CCCCC1)N1CCCCC1,inactive
7,CCOn1c(=O)c(-c2cccc([N+](=O)[O-])c2)[n+]([O-])c2ccccc21,inactive
8,CC(=O)c1sc(NC(=O)c2ccc(C)c(C)c2)nc1C,inactive
9,CC1(C)CC2CC(C)(CN2S(=O)(=O)c2cccc(C(=O)O)c2)C1 (centres undefined),inactive
10,NCCCn1c(C(=O)c2ccc(Cl)cc2)c2ccc(C(F)(F)F)cc2[n+]1[O-],inactive
11,COc1ccc(Cn2cnc([N+](=O)[O-])c2)cc1[N+](=O)[O-],inactive
12,COc1cccc(CSc2nc3ccncc3[nH]2)c1,4650 nM (active)
13,Cc1oc2cc([N+](=O)[O-])c(O)c([N+](=O)[O-])c2c1C(=O)c1ccc(Cl)cc1,inactive
14,O=C(Nc1ncccn1)c1ccc([N+](=O)[O-])o1,inactive
15,COc1ccc(C(=O)CC(SCC(NC(C)=O)C(=O)O)c2ccc(Cl)cc2)cc1OC (centres undefined),inactive
16,Cc1ccc(S(=O)(=O)N2[C@@H](c3ccc(Cl)cc3)C(C(=O)O)=CC[C@H]2c2cccc(Cl)c2)cc1,inactive
17,Cc1ccc(S(=O)(=O)N2[C@@H](c3ccccc3F)C(C(=O)O)=CC[C@H]2c2cccc(C)c2)cc1,inactive
18,COc1ccc2cc(-c3cc(C(=O)OCC(=O)Nc4c(C)n(C)n(-c5ccccc5)c4=O)c4ccccc4n3)ccc2c1,464 nM (active)
19,O=C1N=C(N2CCCCC2)S/C1=C\c1ccc(Br)cc1,inactive
20,Cc1cc(C)nc(N/N=C/c2ccc(Cl)cc2)n1,inactive
21,CCc1cccc(NC(=O)CCCSc2nc3ccccc3[nH]2)c1,16500 nM (active)
22,Cc1cccc(N=Nc2c(C)c(C#N)c(O)[nH]c2=O)c1,inactive
23,COc1ccc(C(=O)c2c3ccc(C(F)(F)F)cc3[n+]([O-])n2CCCN)cc1,inactive
24,O=C(NNC(=O)c1ccc([N+](=O)[O-])o1)c1ccccc1,inactive
25,O=C(Nc1nc(-c2cccs2)cs1)c1ccc([N+](=O)[O-])o1,1850 nM (active)

row,Structure (SMILES),Potency
1,CN(C)c1ccc2nsnc2c1[N+](=O)[O-],inactive
2,Cc1ccc(S(=O)(=O)N2CCN(C(=O)COc3ccc(C)nc3[N+](=O)[O-])CC2)c(C)c1,inactive
3,Cc1ccc(-c2nnc(NC(=O)c3ccc([N+](=O)[O-])o3)o2)c(C)c1,inactive
4,O=[N+]([O-])c1[nH]cnc1/C=C/c1ccccc1,inactive
5,Cc1c(Cl)cccc1N=c1c([N+](=O)[O-])nn(-c2ccccc2)n1O,inactive
6,CC(NC(=O)COc1cccnc1[N+](=O)[O-])c1ccc(F)cc1 (centres undefined),inactive
7,CN(C(=O)CSc1nc2ccc([N+](=O)[O-])cc2s1)C1CCS(=O)(=O)C1 (centres undefined),inactive
8,Cc1cc(C(=O)COc2cccnc2[N+](=O)[O-])c(C)n1Cc1ccco1,inactive
9,O=C(CCCn1cnc([N+](=O)[O-])n1)Nc1cccc(Cl)c1Cl,inactive
10,Cc1ccc(NC(C)C(=O)N/N=C/c2ccc([N+](=O)[O-])s2)cc1 (centres undefined),inactive
11,COc1ccc2nc(C)cc(N/N=C/c3ccc(F)cc3)c2c1,2330 nM (active)
12,O=[N+]([O-])c1cc(C(F)(F)F)ccc1Oc1cccnc1[N+](=O)[O-],inactive
13,COc1cc(/C=C/c2ccc3cccc(OC)c3n2)c(OC(C)=O)c([N+](=O)[O-])c1,inactive
14,COc1ccc(C(=O)C(C)OC(=O)CNC(=O)C2CCCCC2)cc1 (centres undefined),inactive
15,Cc1ccc(NC(=O)CN2C(=O)S/C(=C/c3ccc(O)c([N+](=O)[O-])c3)C2=O)cc1C,inactive
16,CN=c1c([N+](=O)[O-])nn(-c2ccc3c(c2)OCCO3)n1O,inactive
17,Cc1nnc(N/N=C/c2cccs2)[nH]c1=O,2070 nM (active)
18,O=C(Nc1nnc(C2=COCCO2)o1)c1cccc(F)c1,inactive
19,O=C(CCN1C(=O)c2ccccc2C1=O)Nc1ccccc1C(F)(F)F,inactive
20,Cc1cnc([N+](=O)[O-])n1CCOC(=O)NC(=O)c1c(F)cccc1F,inactive
21,CN1C(=O)/C(=C/c2cccc(Cl)c2)Sc2ccc(C(=O)N3CCCC3)cc21,inactive
22,O=C(Nc1ccc2[nH]ccc2c1)c1ccccc1,4140 nM (active)
23,CCCSc1ccc2nc(NC(=O)OC)[nH]c2c1,inactive
24,COC(=O)c1ccc2cc(OC)cc([N+](=O)[O-])c2n1,inactive
25,Clc1ccc(CSc2nc3ccncc3[nH]2)cc1,1170 nM (active)

row,Structure (SMILES),Potency
1,Cc1ncc([N+](=O)[O-])n1CCOC(=O)c1ccccc1,inactive
2,O=C(Nc1ccccc1O)c1ccc([N+](=O)[O-])cc1,inactive
3,Cc1ccc(Nc2ccc([N+](=O)[O-])nc2[N+](=O)[O-])cc1,inactive
4,COC(=O)Nc1nc2ccc(C(=O)c3cccs3)cc2[nH]1,inactive
5,CC(=O)Nc1ccc(NS(=O)(=O)c2ccc(C)cc2)c([N+](=O)[O-])c1,inactive
6,O=C(CSc1ccsc1[N+](=O)[O-])N1CCN(c2ccccn2)CC1,inactive
7,COC(=O)c1sc(NC(=O)COc2cccnc2[N+](=O)[O-])c(C(=O)OC)c1C,inactive
8,CN(C)CCCn1cnc2c(c1=N)C(c1ccccc1)c1ccc3ccccc3c1O2 (centres undefined),2070 nM (active)
9,COc1ccc(NC(C)C(=O)N/N=C/c2ccc([N+](=O)[O-])s2)cc1 (centres undefined),inactive
10,CC1CCCCC1NC(=O)COc1cccnc1[N+](=O)[O-] (centres undefined),inactive
11,Cc1ncc(CO)c(/C=N/NC(=O)c2cc3c(s2)CCCC3)c1O,2070 nM (active)
12,O=C(CNc1ccc2ccccc2c1)N/N=C/c1ccc([N+](=O)[O-])o1,inactive
13,COc1ccccc1-c1nnc(C2CCN(S(=O)(=O)c3cccc([N+](=O)[O-])c3)CC2)o1,inactive
14,NC(=O)CCn1c(C(=O)c2cccc([N+](=O)[O-])c2)c2ccccc2[n+]1[O-],inactive
15,CC(=O)NC(Cc1ccc(F)cc1)C(=O)NC1CCN(c2ncccc2[N+](=O)[O-])CC1 (centres undefined),inactive
16,O=C1C2C3C=CC(C3)C2C(=O)N1Nc1ccc([N+](=O)[O-])cc1[N+](=O)[O-] (centres undefined),inactive
17,N/C(=N\OC(=O)c1ccc(Cl)cc1[N+](=O)[O-])c1ccccn1,inactive
18,CC1CC(C)C(=NNC(N)=O)C(C(O)CC2CCC(=O)NC2=O)C1 (centres undefined),inactive
19,COc1ccc(-n2nc([N+](=O)[O-])c(=NCc3cccnc3)n2O)cc1,inactive
20,Cc1nc(C)c(C(=O)Nc2ncc([N+](=O)[O-])s2)o1,inactive
21,COc1ccc2nc(COC(=O)c3cccc([N+](=O)[O-])c3)c(C(C)=O)[n+]([O-])c2c1,inactive
22,COc1ccc(-c2nn(-c3ccccc3)cc2C(=O)N/N=C/c2ccc([N+](=O)[O-])o2)cc1,inactive
23,COc1ccc(-c2cc3ccccc3oc2=O)cc1NC(=O)c1ccc([N+](=O)[O-])o1,inactive
24,COc1cc2nc(N3CCN(C)CC3)nc(NC(C)C)c2cc1OC,inactive
25,O=c1c2c(-c3ccccc3)csc2ncn1/N=C/c1ccc(O)c([N+](=O)[O-])c1,inactive

row,Structure (SMILES),Potency
1,Cc1[nH]n(S(=O)(=O)c2ccccc2)c(=O)c1N=Nc1cccc(Cl)c1,inactive
2,COc1ccc(/C=N/Nc2cc(C)nc3c(C)cccc23)cc1,13100 nM (active)
3,Cc1cc(C)c2sc(NC(=O)c3ccc([N+](=O)[O-])o3)nc2c1,inactive
4,O=[N+]([O-])c1ccc(Oc2cccc(Br)c2)c2ccncc12,inactive
5,O=C(NCc1ccccn1)C1CCCN(S(=O)(=O)c2cc(Cl)ccc2Cl)C1 (centres undefined),3690 nM (active)
6,Cc1ccc(C)c(Sc2ccc(NC(=O)CCl)cc2)c1,inactive
7,O=[N+]([O-])c1nn(-c2ccc3c(c2)OCCO3)n(O)c1=NCCCO,inactive
8,O=[N+]([O-])c1nn(-c2ccccc2)n(O)c1=NCCc1ccccc1,inactive
9,Cc1nc2c(N=Nc3ccccc3F)c(N)nn2c(N)c1C#N,inactive
10,COc1cc(N=Nc2c(C)n(C)n(-c3ccccc3)c2=O)ccc1N,inactive
11,CCC(=O)N1CCN(c2ccc(Cl)cc2NC(=O)c2ccc([N+](=O)[O-])o2)CC1,inactive
12,O=C1S/C(=C\c2ccc(O)c([N+](=O)[O-])c2)C(=O)N1Cc1cccc([N+](=O)[O-])c1,inactive
13,COc1ccc(C(=O)Nc2ccc3[nH]ccc3c2)cc1,2330 nM (active)
14,O=C(COc1cccnc1[N+](=O)[O-])Nc1ccc(F)cc1,inactive
15,O=C(c1ccc(CSc2nc3ccncc3[nH]2)cc1)N1CCCCCC1,927 nM (active)
16,Cc1ccc(C2=NCCn3c2c2ccc([N+](=O)[O-])cc2[n+]3[O-])cc1,inactive
17,Cc1ccc(CSc2nc3ccncc3[nH]2)cc1,369 nM (active)
18,O=C(CSc1cccc[n+]1[O-])Nc1cc2c(cc1Cl)C(=O)c1ccccc1C2=O,inactive
19,Cc1ccc(-c2csc(NC(=O)c3ccc([N+](=O)[O-])o3)n2)cc1,11700 nM (active)
20,c1csc(-c2ccc(N3CCOCC3)nn2)c1,6560 nM (active)
21,CCOC(=O)N1CCN(C(=O)c2ccc(Cl)c(NC(=O)c3cccs3)c2)CC1,inactive
22,Cc1ccn(-c2ccc(NC(=O)c3cccs3)cc2)n1,9270 nM (active)
23,CC(=O)c1c(C)n([O-])c2cc(C)ccc2[n+]1=O,inactive
24,COC(=O)c1sc(NC(=O)c2ccc([N+](=O)[O-])o2)c(C#N)c1C,inactive

# Source: PubChem BioAssay AID588382 (National Center for Advancing Translational Sciences (NCATS), 2011)
